Hits are enriched below; roughly 6.8% of the tested compounds scored in any of these assays.
HCV NS3h FP – hepatitis C NS3 helicase inhibition, primary screen; NS3h Cy5-dT15 DNA binding, fluorescence polarization; inhibition, % at 100 µM; actives 1.6% (n = 16,000);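 active means inhibition above the average over every tested compound plus 3 SD, cut at about 40% in these data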
Cy5 interf NS3h – Cy5 fluorescence interference, HCV helicase counter-screen; Cy5-dT15 DNA with NS3h; actives lie on both sides; signal over control mean, under 1 quenches; fluorescence interference ratio at 100 µM; AID 720488; actives 6% (n = 16,000);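 active means compound fluorescence over control fluorescence at most 0.8, a quencher, or at least a set upper limit, an enhancer; inactive means ratio between 0.8 and the set upper limit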
Hits are given with their value; - = inactive.

SMILES	HCV NS3h FP	Cy5 interf NS3h
O=C1NC(=O)C(=Cc2cccc(OCc3ccc(F)cc3)c2)C(=O)N1	-	-
COc1ccc(C2=C/C(=C/c3cccs3)C(=O)O2)cc1	-	-
COc1cc(NC(=O)c2cc3n(n2)C(C(F)(F)F)CC(c2ccccc2)N3)c(OC)cc1Cl (centres undefined)	-	-
O=C(Nc1ccccc1C(=O)Nc1ccccn1)c1ccccc1F	-	-
O=C(Nc1cccc(-c2nc3cc(Cl)ccc3o2)c1)c1ccc2c(c1)OCCO2	-	0.706
Cc1ccc(NC(=O)c2cc3ccccc3cc2O)c(C)c1	-	0.77
COc1cc(C2CC(C(F)(F)F)n3ncc(C(=O)N4CCN(Cc5ccccc5)CC4)c3N2)cc(OC)c1OC (centres undefined)	-	-
O=C1NC(=O)N(c2ccccc2F)C(=O)/C1=C/c1ccc(O)c(Cl)c1	-	-
CCOc1ccc(NC(=O)CN(c2ccc(Oc3ccccc3)cc2)S(C)(=O)=O)cc1	-	-
Cc1ccc(C(=O)O/N=C(/N)c2ccccn2)cc1[N+](=O)[O-]	-	-
Cc1cc(=O)oc2cc(OCc3ccc(Cl)c(Cl)c3)ccc12	-	-
O=C(Nc1ccc(F)cc1)c1ccc(-c2ccccc2)cc1	-	-
COCC(O)CN1CCN(c2ccc([N+](=O)[O-])cc2Cl)CC1 (centres undefined)	-	-
O=C(Nc1c(F)cc(F)cc1Br)c1nc2nc(-c3ccccc3)cc(C(F)(F)F)n2n1	-	0.71
CC1(C)C(c2ccco2)=[N+]([O-])C2(CCCCC/C2=N/NC(N)=S)N1O (centres undefined)	-	-
O=[N+]([O-])c1ccc(N2CCN(CCO)CC2)cc1NCCc1ccccc1	-	-
Nc1ccc[n+](CC(=O)c2ccccc2)c1	-	0.755
CC(=O)N1C(=O)NC2CC1NC(=O)N2C(C)=O	-	-
CC(=O)c1ccc(NC2=C(Cl)C(=O)c3ccccc3C2=O)cc1	-	-
COc1cc(NC(=O)c2ccc(C(C)(C)C)cc2)ccc1NC(=O)c1cc2ccccc2o1	-	-
O=C(COc1ccccc1Cl)Nc1cc(C(F)(F)F)ccc1Cl	-	-
CC(NC(=O)CN(c1ccccc1)S(=O)(=O)c1ccccc1[N+](=O)[O-])c1ccccc1 (centres undefined)	-	0.676
O=[N+]([O-])c1ccccc1NC(=NS(=O)(=O)c1ccccc1)c1ccccc1	-	-
COc1ccc(-c2cc(C(F)(F)F)n3nc(C(=O)Nc4ccccc4C(F)(F)F)cc3n2)cc1	-	-
O=C(Nc1ccc(OCc2ccccc2)cc1)C(c1ccccc1)c1ccccc1	-	-
SMILES	HCV NS3h FP	Cy5 interf NS3h
CCOc1ccc(NC(=O)/C(=C/c2ccccc2)c2ccccc2)cc1	-	0.672
Cc1ccc(CN2CCN(S(C)(=O)=O)CC2)cc1	-	0.68
O=C(Cc1ccccc1)Nc1ccc(C(=O)Nc2nccs2)cc1	-	0.68
Cc1cccc(N2C(=O)/C(=C/c3ccc4c(c3)OCO4)SC2=S)c1C	-	0.774
N=c1n(CCO)c2ccccc2n1/N=C\c1ccc([N+](=O)[O-])cc1	-	-
COc1ccccc1NC(=O)c1c(NC(=O)c2cccc(C)c2)sc2c1CCC2	-	-
COc1ccc(OC)c(C2NC(=O)NC(C)=C2C(=O)Nc2ccccc2Cl)c1 (centres undefined)	-	-
C=C(C)c1cccc(C(C)(C)NC(=O)N2CCN(C/C=C/c3ccccc3)CC2)c1	-	0.654
CC1(C)CC(=O)C(=Cc2cn(-c3ccccc3)nc2-c2cccs2)C(=O)C1	-	-
O=C1c2cccnc2C(=O)N1c1ccc(Oc2ccc(N3C(=O)c4cccnc4C3=O)cc2)cc1	-	0.679
COC(=O)c1cc(-c2ccc(/C=C(\C#N)c3nc4ccccc4[nH]3)o2)ccc1Cl	-	-
CN=C(NOCc1ccccc1)c1nonc1N	-	-
Cc1ccc(/C=C2\C(=O)NC(=O)N(Cc3ccccc3)C2=O)o1	-	-
Cc1nn(-c2ccc(Cl)c(Cl)c2)c(C)c1-c1cccc([N+](=O)[O-])c1	-	0.692
CC(COc1ccccc1)NC(=O)c1nn2c(C(F)(F)F)cc(-c3ccccc3)nc2c1Br (centres undefined)	-	0.63
O=C1OC(c2ccccc2F)=N/C1=C\c1ccc(Br)cc1	-	-
COc1ccccc1OCCNc1cc(Cl)ccc1[N+](=O)[O-]	-	-
CCC(C(=O)Nc1ccc(C)cc1)c1ccccc1 (centres undefined)	-	1.26
CS(=O)(=O)N1CCN(Cc2ccncc2)CC1	-	0.681
COC(C)(C)CNS(=O)(=O)c1ccc(C)cc1	-	0.744
O=C(O)c1ccccc1NC1=C(Cl)C(=O)N(c2cccc(Cl)c2)C1=O	-	-
Cc1ccc(/C=N\NC(=O)c2ccccc2C)cc1	-	0.789
O=C(COc1ccccc1[N+](=O)[O-])Nc1ccc2oc(-c3cccc(Cl)c3)nc2c1	-	-
CN(C)/C=C\C=C\C(=O)C1C2CC3CC(C2)CC1C3 (centres undefined)	-	-
CC(C)Oc1ccc(C(=O)Nc2cccc3c2C(=O)c2ccccc2C3=O)cc1	-	-
SMILES	HCV NS3h FP	Cy5 interf NS3h
COc1ccccc1CN1CCN(S(C)(=O)=O)CC1	-	0.77
O=[N+]([O-])c1ccc(N2CCN(S(=O)(=O)c3ccc(Cl)cc3)CC2)cc1N1CCOCC1	-	-
O=C(c1cccc(N2C(=O)C3C4C=CC(C4)C3C2=O)c1)c1cccc(N2C(=O)C3C4C=CC(C4)C3C2=O)c1 (centres undefined)	43.0	-
O=C(NCc1ccccc1)c1nn2c(C(F)(F)F)cc(-c3cccs3)nc2c1Cl	-	-
COc1ccccc1-c1c(C(F)(F)F)oc2cc(OCc3cccc(Cl)c3)ccc2c1=O	-	-
CS(=O)(=O)N1CCN(C(=O)c2ccc(-c3ccccc3)cc2)CC1	-	0.622
O=C(NC(=S)Nc1ccc(Cc2ccncc2)cc1)c1ccccc1	-	-
Cc1ccc2oc(-c3ccc(NC(=O)Cc4ccccc4)cc3O)nc2c1	-	-
O=C1NC(=S)N(c2ccc(Br)cc2)C(=O)/C1=C/c1cccs1	-	-
COc1cc(OC)cc(C(=O)Nc2cc(C)ccc2C)c1	-	-
CCc1ccc(/C=C2\C(=O)NN(c3ccccc3)C2=O)cc1	-	-
O=C(O)/C=C/C(=O)NNC(=O)c1cc(O)cc(O)c1	-	-
Cc1cc(Br)cc2c(N=Nc3cccc4cccnc34)c(O)n(C)c12	-	-
Cc1ccc(-c2[nH]n3c(=O)cc(-c4ccc([N+](=O)[O-])cc4)nc3c2C)cc1	-	0.794
CCOc1ccc(/C=C2\N=C(c3ccccc3F)OC2=O)cc1	53	-
O=C1C=CC(=O)N1c1ccc(SC(F)F)cc1	-	-
O=C1NN(c2ccccc2)C(=O)/C1=C/c1ccc(-c2ccc(C(=O)O)cc2)o1	-	-
COc1cc(/C=C2/SC(=S)N(CC(=O)Nc3cccc(C(=O)O)c3)C2=O)cc(OC)c1OC	-	-
O=c1c2ccccc2c2c1nc1c(=O)c3ccccc3c(=O)n12	-	-
O=C(CCN1C(=O)c2ccccc2C1=O)NCc1ccccn1	-	-
CCCC(C)NC(=O)c1ccc([N+](=O)[O-])cc1 (centres undefined)	-	-
CC(C)OC(=O)C1C(=O)CC(C)(O)C(C(=O)OC(C)C)C1c1ccc2c(c1)OCO2 (centres undefined)	-	-
O=C(Nc1ccccc1)c1ccc(-c2ccccc2)cc1	-	1.2
O=C1CC(c2ccccc2)CC2=C1C(c1ccc([N+](=O)[O-])cc1)Nc1ccc(C(=O)c3ccccc3)cc1N2 (centres undefined)	-	-
COC(=O)c1cccc(NC(=O)c2ccc[n+]([O-])c2)c1	-	-
CC(=O)ON=C1c2cc(S(=O)(=O)N(C)C)ccc2-c2ccc(S(=O)(=O)N(C)C)cc21	-	0.608
COC(=O)/C=C1\Nc2cc([N+](=O)[O-])ccc2NC1=O	-	0.724
O=C(NCc1ccc(Cl)cc1)c1cnn2c(C(F)(F)F)cc(-c3ccco3)nc12	-	0.589
FC(F)(F)c1ccccc1CN1CCN(Cc2cccnc2)CC1	-	-

Bioassay records (PubChem)
